High-throughput results: PubChem BioAssay, several laboratories
Sampled rows, rich in hits. Any-hit rate of the full collection: about 27%.
PTK2B oligo ant = Pyk2 (human) oligomerization antagonism; Q293 cells, Pyk2 FERM NanoBiT luminescence; active compounds read low; 99,000 tested, 0.83% active; z-score (the deposit names both 25 µM and 10 µM); AID 1347419;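 active = Z-score of -3 or lower, scaled per plate to the spread of control and sample wells; inactive = z-score above -3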;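 also: negative z-score means lost luminescence so less FERM oligomerization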
CYP2C19 activ = activators of human cytochrome P450 2C19 | P33261 | recombinant CYP2C19, luciferin-H EGE luminescence; active compounds read high; 0 = fully inhibited enzyme, 1 = untreated enzyme | activation factor at 5 µM | 96,000 tested, under 10 active | AID 1025;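 active = activation factor of at least 2 at 5 µM in the primary screen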;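 also: 0 = wells with 2.5 mM tranylcypromine and 1 = vehicle-only wells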
CYP2C9 inh = human CYP2C9 inhibition; P11712; CYP2C9 Supersomes, luciferin-H conversion, luminescence; inhibition, % at 5 µM; 96,000 tested, 20% active;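 active = blocking of liver enzyme CYP2C9 beyond about 50% at 5 µM, limit read from the data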
Target sequence (P11712 whole entry, looked up): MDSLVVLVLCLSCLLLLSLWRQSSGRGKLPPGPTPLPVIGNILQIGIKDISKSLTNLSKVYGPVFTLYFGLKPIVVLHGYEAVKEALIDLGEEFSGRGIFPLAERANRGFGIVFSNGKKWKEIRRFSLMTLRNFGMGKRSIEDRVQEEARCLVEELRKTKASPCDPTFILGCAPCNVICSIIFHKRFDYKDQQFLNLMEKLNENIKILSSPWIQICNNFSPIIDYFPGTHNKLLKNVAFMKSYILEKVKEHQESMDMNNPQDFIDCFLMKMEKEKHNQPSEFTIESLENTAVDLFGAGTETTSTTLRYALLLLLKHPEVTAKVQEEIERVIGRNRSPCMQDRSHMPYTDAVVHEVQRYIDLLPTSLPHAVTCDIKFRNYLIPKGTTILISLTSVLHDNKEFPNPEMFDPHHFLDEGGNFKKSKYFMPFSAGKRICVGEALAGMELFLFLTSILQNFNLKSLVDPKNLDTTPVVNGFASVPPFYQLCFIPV
CYP2C9 activ = CYP2C9 (human) activation. P11712. recombinant CYP2C9, luciferin-H conversion, luminescence; active compounds read high; factor 1 = untreated enzyme, 0 = blocked. activation factor at 5 µM. 96,000 tested, 1.4% active. AID 1024;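 active = activation factor of 2 or more for CYP2C9 at a 5 µM dose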;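 also: 0 = sulfaphenazole-blocked wells and 1 = vehicle-only wells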
CYP2C19 inhib = human CYP2C19 inhibition; P33261; CYP2C19 Supersomes, luciferin-H EGE luminescence, 30 min; 96,000 tested, 21% active; inhibition, % at 5 µM;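 active = CYP2C19 inhibition above a set limit at 5 µM in the primary screen, cut at about 50% in these data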;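 also: plate controls were negative control wells for no effect and 2.5 mM tranylcypromine positive control for full effect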
Cav32 inh = human Cav3.2 channel inhibition, primary screen; B-score at 10 µM; O95180; 100,000 tested, 4% active; AID 449739; Cav3.2-expressing cells, Fluo-4 calcium fluorescence FDSS; active compounds read low;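 active = single-dose well whose peak fluorescence ratio is a statistical outlier from its plate by either plate-standardised score or position-corrected B-score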
* = called active by the depositor; nt = not tested or not shown.

SMILES	PTK2B oligo ant	CYP2C19 activ	CYP2C9 inh	CYP2C9 activ	CYP2C19 inhib	Cav32 inh
COc1ccc(CNCC(O)(c2ccccc2)c2ccc(Cl)cc2)cc1 (centres undefined)	1.5	0.2	58*	0.4	82*	nt
Cc1occc1C(=O)NCCc1ccc(Cl)cc1	-0.44	0.4	6	0.9	57*	0.21
O=C1C2C3C=CC(C3=C(c3ccccc3)c3ccccc3)C2C(=O)N1CCO (centres undefined)	-0.69	0.9	18	0.8	15	-1
O=C(Nc1ncc2c(n1)-c1ccccc1OC2)c1ccc(Cl)cc1Cl	-0.31	0.8	0	1	22	-0.22
N#Cc1ccc(N2Cc3ccccc3C2=NC(=O)c2cccnc2Cl)cc1	0.31	nt	nt	nt	nt	nt
O=C(c1ccccc1)N1CCN(Cc2ccccc2)CC1	-0.25	nt	nt	nt	nt	-0.0077
COc1cc(CNCCc2ccc(S(N)(=O)=O)cc2)ccc1OCc1ccc(Cl)cc1	-0.1	0.5	36	0.6	53*	-0.2
OCC1CCCN(C(=S)NCCc2ccccc2)C1 (centres undefined)	0.65	0.5	11	0.9	48	0.064
COCn1c(-c2cccc(Br)c2)nc2ccccc21	-0.77	0.1	69*	0.3	86*	-0.38
COc1ccc2c(c1)c1ncnc(N3CCN(Cc4ccc5c(c4)OCO5)CC3)c1n2C	nt	0.8	82*	0.2	22	nt
Cc1ccc(-c2csc3nnc(SCC(=O)Nc4cccc(C)n4)n23)cc1	-0.6	0.4	53*	0.5	57*	nt
O=C(CN1CCN(S(=O)(=O)c2ccc(Br)cc2)CC1)Nc1ccc2c(c1)OCCO2	-1.5	0.2	35	0.7	78*	-3.1
CCN(CC)S(=O)(=O)c1ccc(C(=O)NNC(=O)C2CCN(S(=O)(=O)c3ccc(Cl)cc3)CC2)cc1	-0.05	nt	nt	nt	nt	nt
Cc1cccc(N2CCN(C(=O)CCn3c(=S)[nH]c4cc5c(cc4c3=O)OCO5)CC2C)c1 (centres undefined)	-0.98	0.5	53*	0.5	48	-4*
O=c1c2ccccc2nnn1CSc1nnc(C2COc3ccccc3O2)n1-c1ccccc1 (centres undefined)	-0.48	0.1	90*	0.1	87*	-6.1*
CC1(c2nnc(Cc3ccccc3)o2)CC(c2cccc(Cl)c2)=NO1 (centres undefined)	nt	nt	nt	nt	nt	-1.9
COc1cc(CNCCc2ccccc2)ccc1OCc1ccc(Cl)nc1	0.45	0.3	35	0.7	68*	nt
Nn1c(SCc2cccc(C(F)(F)F)c2)nnc1-c1ccco1	-0.06	0.1	-61	1.6	94*	-0.052
Cc1cnc(C(=O)N2CCN(S(=O)(=O)c3ccc4ccccc4c3)CC2)cn1	-0.99	0.8	-15	1.2	23	-0.37
COC(=O)C1=C[C@@H](C(=O)OC)[C@@H]2C3=C(C(=O)[C@]2(C)NC(=O)c2ccccc2)[C@H](C)n2c(=O)n(-c4ccccc4)c(=O)n2[C@@H]3C1	nt	nt	nt	nt	nt	1.4
CCCOc1ccc(N2C(=O)CC(N3CCC(c4nncn4CC)CC3)C2=O)cc1 (centres undefined)	-0.45	0.8	64*	0.4	15	nt
CCN1CCN(C(c2ccc(OC)c(OC)c2)c2nnnn2C(C)(C)C)CC1 (centres undefined)	0.56	1.1	-3	1	-13	nt
COc1cc(Nc2nc(SCC#N)nc3ccccc23)cc(OC)c1OC	-0.13	0.8	40	0.6	24	0.21
CCOc1ccc(NC(=O)c2ccc(OC)cc2)cc1	0.68	1	-7	1.1	-3	-0.14
O=c1c2ccccc2nnn1CSc1nnc(-c2cccc(S(=O)(=O)N3CCCCC3)c2)o1	-0.93	0.3	81*	0.2	75*	-0.99
SMILES	PTK2B oligo ant	CYP2C19 activ	CYP2C9 inh	CYP2C9 activ	CYP2C19 inhib	Cav32 inh
COC(=O)COc1ccc(S(=O)(=O)Nc2ccc3c(c2)OCO3)cc1	0.17	0	93*	0.1	99*	0.1
Cc1ccc(Nc2nc(N)nc(CC#N)n2)cc1	-2.1	1	15	0.8	2	0.16
COc1cc(C(=O)OCC(=O)NCc2ccco2)cc(OC)c1OC	0.63	0.6	4	1	40	0.28
CCOC(=O)C1CCN(C(=O)C2CC(=O)N(c3ccc(C)cc3)C2)CC1 (centres undefined)	2.1	0.9	12	0.9	9	0.15
O=C1C2C3C=CC(C3=C(c3ccccc3)c3ccccc3)C2C(=O)N1Cc1ccccc1 (centres undefined)	1.4	0.5	-14	1.1	54*	-0.85
O=C(O)c1cc(S(=O)(=O)Nc2ccc3c(c2)OCCO3)c(Cl)cc1Cl	nt	0.9	51*	0.5	15	0.069
CCOc1cccc(C(=O)Nc2ccc3oc(Cc4ccc(Cl)cc4)nc3c2)c1	0.87	0.5	58*	0.4	47	-2.4
O=C(ONC1=NCCCCC1)c1c(F)cccc1F	0.63	0.1	-9	1.1	91*	1.2
CC(C)=CCC(C)(C)CNC(=O)NC1CCCCC1	0	nt	nt	nt	nt	-0.71
N#Cc1nc(COc2ccccc2F)oc1NCc1ccc(F)cc1	nt	0.4	72*	0.3	55*	-2.9
N#Cc1ccc(CSc2nnc(COc3ccccc3)n2-c2ccccc2)cc1	0.34	0.2	67*	0.3	76*	-0.76
O=c1c2[nH]c3ccc(F)cc3c2ncn1CCCN1CCOCC1	0.21	0.9	2	1	10	0.77
CCC(C)[C@H](NC(=O)OC(C)(C)C)C(=O)N/N=C/C1=Cc2ccccc2OC1 (some centres undefined)	-0.62	1	44	0.6	-4	-5.3*
CC(CCc1ccco1)NC(=O)CSc1cc(=O)n(C)c2ccccc12 (centres undefined)	-0.42	0.8	6	0.9	19	0.31
COc1ccc(-c2ccc(-c3nnc(-c4ccncc4)o3)cc2)cc1	nt	0.5	35	0.7	53*	nt
COc1ccccc1/C=N/Nc1nccnc1Cl	-0.13	0.5	47	0.5	51*	-0.011
O=C(O/N=C1/CCSc2ccccc21)c1ccc(F)cc1	-0.38	1	1	1	-2	-4.7*
O=C(CSc1nnc(SCC(=O)NCc2ccc3c(c2)OCO3)s1)NCc1ccc2c(c1)OCO2	0.69	1	3	1	-1	0.27
CCN1CCN(CCCNC(=O)C2CCCN(c3nnc(-n4cccc4)s3)C2)CC1 (centres undefined)	-0.2	0.9	19	0.8	6	-0.085
Cc1cc(Oc2ccccc2)nc(SCC(=O)Nc2ccccc2)n1	-0.66	0.7	16	0.8	29	-0.27
COc1ccc(N2C(=O)CC(Sc3nnc(-c4ccccc4)o3)C2=O)cc1 (centres undefined)	0.66	0.9	9	0.9	6	-0.41
COc1ccccc1C(=O)N(Cc1nc(-c2ccc(Cl)cc2)no1)C(C)C	nt	0.4	32	0.7	64*	-3.2
O=C(NCc1ccc2c(c1)OCO2)c1ccc2c(c1)OCCO2	0.55	0.1	78*	0.2	88*	1.3
CCCn1c(CN(Cc2ccccc2)Cc2ccccc2)nc2c1c(=O)n(C)c(=O)n2C	nt	0.9	87*	0.1	8	-4.4*
O=C1c2ccccc2NC(c2ccccc2)N1/N=C/c1ccccc1 (centres undefined)	-0.9	0.7	87*	0.1	34	-1.9
CCN1C(=O)CC(NCc2ccc3c(c2)OCO3)C1=O (centres undefined)	0.62	0.9	-1	1	7	-1.1
